D3 ag: activates the human D3 dopamine receptor. AID 652048. D3R DiscoveRx beta-arrestin cells, luminescence, 90 min. P35462. max activation, %. 0.58% of 410,000 active; in the data active means max activation above about 30%; further: 0% is about no effect
Target sequence (P35462 whole entry, looked up): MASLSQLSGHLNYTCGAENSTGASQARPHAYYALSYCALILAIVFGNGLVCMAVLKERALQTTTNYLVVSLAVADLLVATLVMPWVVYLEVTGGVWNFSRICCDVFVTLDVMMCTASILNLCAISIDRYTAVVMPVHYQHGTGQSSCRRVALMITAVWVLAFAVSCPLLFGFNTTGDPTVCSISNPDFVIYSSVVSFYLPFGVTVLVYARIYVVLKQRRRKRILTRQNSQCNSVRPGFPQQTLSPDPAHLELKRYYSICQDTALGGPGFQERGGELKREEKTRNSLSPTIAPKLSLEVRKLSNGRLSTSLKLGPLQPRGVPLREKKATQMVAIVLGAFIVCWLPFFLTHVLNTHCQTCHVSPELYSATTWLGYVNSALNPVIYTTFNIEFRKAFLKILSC
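Cells at 1500/well, incubated overnight, then treated with pinned compounds (dopamine as control) for 90 min at 37 degrees C. DiscoveRx reagent added for 30 - 60 minutes at room temperature; luminescence read.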
Giardia killer: Giardia lamblia killing; Giardia lamblia trophozoite viability; activity change, % at 7.66 µM, hits read low; 0.15% of 340,000 active; in the data active means activity change below about -80%;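 further: parasites exposed to compound for two days anaerobically before the ATP read; on the % scale 0 is the no-effect control and ±100 the full control effect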
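ATP-content bioluminescence gauges trophozoite survival. Cells (100/well) receive compound and incubate anaerobically for 48 hrs at 37 deg C; detection reagent follows for 15-30 min at room temperature.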
DRD3 antagonist: D3 dopamine receptor (human) antagonism. P35462. D3R cells, DiscoveRx beta-arrestin luminescence, antagonist mode; active compounds read low. max response, negative = inhibition, %. 2.5% of 360,000 active; in the data active means max response below about -50%; further: on the % scale 0 is the no-effect control and ±100 the full control effect
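Cells plated overnight at 1500 cells/well, then exposed to library compounds with dopamine controls for 90 minutes at 37 degrees C. DiscoveRx reagent added for 30–60 minutes at room temperature; luminescence read, quantitative HTS format.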
B2AR arrestin: beta2AR (human) beta-arrestin recruitment activity. P07550. beta-arrestin recruitment to beta2AR, cell-based reporter. Potency, µM (titrated, usually from 46.1 µM), inactives show at the top dose activation, hits mostly activators. 0.02% of 330,000 active. AID 492947; active means well fitted activation curve with a large enough effect;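 further: potency means the concentration at half of the fitted maximal effect; 0% = DMSO controls and full agonism = EC100 isoproterenol or metaproterenol; nearly all actives have a fitted effect of over 65% in size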
* marks the source's active call; other numbers are inactive results; ? = inconclusive; · = not tested or not shown. Compounds with a hit are over-represented: about 2.8% of the library has one in this group of screens.

SMILES	D3 ag	Giardia killer	DRD3 antagonist	B2AR arrestin
O=C(Oc1c(Cl)cc(Cl)c2cccnc12)c1cccc([N+](=O)[O-])c1	-29	-11	-94*	4%
Cc1cc(Br)cn2c(Cc3ccccc3)c(-c3ccco3)nc12	5	·	24	·
COC(=O)c1cc2ccsc2n1CC(=O)NCC1CCCO1 (stereo not drawn)	-1	-6	-3	-1%
CN(C)/C=N/c1nc2c(ncn2C2CC(O)C(CO)O2)c(=O)[nH]1 (stereo not drawn)	·	7	·	·
COc1ccccc1OCCOCCOc1ccc(C)cc1[N+](=O)[O-]	0	19	7	0%
COc1ccc(CN(Cc2ccccc2)C(=O)COC(C)=O)cc1COc1ccc(NC(C)=O)cc1	·	-6	·	·
C/C=C\C=C/C(=O)Nc1cccc(C2=NOC3(C2)C[C@H](C(N)=O)N(C(=O)CC)C3)c1 (stereo partly drawn)	31*	7	-5	0%
S=C1NCCc2ccc(Cl)cc2C1c1ccccc1 (stereo not drawn)	-3	-9	-62*	0%
CCOC(=O)c1c(NC(C)=O)sc2c1CCC(C=O)=C2Sc1ccccc1	-29	-7	-58*	0%
Clc1ccc(CNCCC2=CCCCC2)cc1	-53	2	-71*	0%
Cc1coc2c1c(C)cc1oc(=O)c(CC(=O)NCc3ccc(Cl)cc3)c(C)c12	5	·	·	·
NC(=O)N/N=C/c1ccccc1OC(=O)c1cc2ccccc2oc1=O	-6	-16	-57*	0%
Cc1cc(C)cc(-n2c(SCC(=O)NCc3ccco3)nc3c([nH]c4ccccc43)c2=O)c1	0	·	·	·
CC(CCC(=O)NN)C1CCC2C3CCC4CC(O)CCC4(C)C3CCC12C (stereo not drawn)	6	-6	16	·
COc1ccc(CP(=O)(c2ccccc2)c2ccccc2)cc1	-8	9	0	0%
N#C[C@@H]1C[C@@H]2C[C@@H]2N1C(=O)[C@@H](N)C12CC3CC(CC(O)(C3)C1)C2	-24	·	·	·
COc1ccc(-n2nc3cc(C)c(NC(=O)CC(C)C)cc3n2)cc1	·	·	·	0%
O=C/C=C/c1c(-c2ccccc2)cc2oc3ccccc3cc1-2	-7	-22	-66*	0%
COc1ccccc1NC(=O)CC(c1ccc(OC(C)C)cc1)c1ccccc1OC (stereo not drawn)	47*	-9	43	2%
Cc1cc(C)c(C(O)c2ncc(-c3cccc4ccccc34)[nH]2)c(C)c1 (stereo not drawn)	-2	·	?	·
CCCCSc1nnc2c(n1)OC(c1ccc(Br)s1)Nc1ccccc1-2 (stereo not drawn)	-6	·	·	·
CCCOc1ccc(NC(=O)CC2C(=O)N(c3cccc(C)c3)C(=O)N2CCc2ccncc2)cc1 (stereo not drawn)	-17	·	·	·
Clc1ccc2c(NCCNC3CCCCC3)ccnc2c1	-20	-9	-98*	·
Cc1ccc(Cl)cc1NC(=O)Cn1c(=O)n(Cc2ccccc2)c(=O)c2oc3ccccc3c21	5	·	·	·
CC1CCN(CC(O)COc2cccc(F)c2)CC1 (stereo not drawn)	-22	5	-57*	0%
SMILES	D3 ag	Giardia killer	DRD3 antagonist	B2AR arrestin
Cn1c(Oc2ccc(Cl)cc2)nc2c1c(=O)n(Cc1ccc(F)cc1)c(=O)n2C	4	·	·	·
CCn1c(C)c(C)c2cc(C(=O)NCCN3CCCCCC3)ccc21	-18	-5	-81*	-1%
CCCCCn1c(=O)[nH]c2cc(C(=O)NCCN3CCC(C)CC3)ccc2c1=O	-28	-8	6	0%
CC(C)(C)OC(=O)N1CCC(c2c(C(=O)NCc3ccccc3)cnn2-c2cccc(F)c2)CC1	24	·	·	·
Cn1nc(-c2ccccn2)nc2c(=O)n(C)c(=O)nc1-2	-18	-7	-69*	0%
CCCN(CCC)C(=O)C(CCC(=O)OCCCN1CCN(CCOC(=O)Cc2c(C)n(C(=O)c3ccc(Cl)cc3)c3ccc(OC)cc23)CC1)NC(=O)c1ccccc1 (stereo not drawn)	-30	·	·	·
COc1cccc(Nc2ncnc3ccccc23)c1	-9	2	10	0%
Cc1cc(N2C3CCC2CC(O)(c2ccc(F)cc2)C3)nc(-c2ccccc2)n1 (stereo not drawn)	-23	-4	-60*	0%
